Pf apPOL block = Pf-apPOL DNA polymerase inhibition; Recombinant Pf-apPOL, molecular beacon fluorescence, 1.5 h; inhibition, % at 10 µM; actives 0.25% (n = 210,000)
mHTT-CaM PPI inh = mHTT-calmodulin interaction abrogation. AlphaScreen His-mHTT/GST-CaM binding, luminescence. inhibition, % at 15 µM. actives 3.6% (n = 190,000);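 further: 0% = both proteins with DMSO and 100% = one protein alone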
* hit, by the source's call; . = no result shown. Many of the other results were omitted from the sample, so hits are more common in it than they were. No stated cut-off is given here; in the data, active means inhibition above about 50%; inactive means the rest.

SMILES | Pf apPOL block | mHTT-CaM PPI inh
COc1cc2c(cc1/C=C1\NC(=O)N(Cc3ccc(F)cc3)C1=O)OCO2 | -9 | -4
Cc1csc(=Nc2ccccc2)n1CC(O)c1ccc([N+](=O)[O-])cc1 (stereo unspecified) | 3 | 83*
Cc1ccc2c(c1)c1c(n2CC(O)Cn2nc(C)cc2C)CCCC1 (stereo unspecified) | 3 | 46
CCCC(=O)N1CCCC(c2ccnc(Nc3cccc(F)c3)n2)C1 (stereo unspecified) | -1 | 62*
Cc1ccc(NC(=O)Cn2ccc3c(=O)[nH]ccc32)c(C)c1 | 21 | -4
CC1CCCC(C)N1CCNC(=O)CN1N=C(c2ccc(Cl)cc2)CCC1=O (stereo unspecified) | -16 | -3
Cc1ccc(-n2cc3c(c2-c2ccccc2)c(=O)n(C)c(=O)n3C)c(C)c1 | 83* | 16
Cc1cc2c(N3CCC(C(=O)Nc4ccc(C)c(F)c4)CC3)nccc2s1 | -1 | 7
COc1cccc(CNCc2ccccc2[N+](=O)[O-])c1OC | -3 | 5
COC(=O)[C@H](C(C)C)N(CCc1cn(Cc2ccc(C)cc2)nn1)S(=O)(=O)c1ccccc1Br | -7 | -1
COc1cc(C(=O)ON=C2C=CC(=O)C=C2)cc(OC)c1OC | -1 | 8
Cc1ccccc1OCC(=O)N1CCN(C2=CC3=NC(C)CN3C=N2)CC1 (stereo unspecified) | -6 | 91*
N=C1NC(=O)/C(=C\c2ccc(-c3ccc([N+](=O)[O-])cc3Cl)o2)S1 | -2 | 12
CCOC(=O)C1=C(C)NC2=C(C(=O)c3ccccc32)C1c1ccc([N+](=O)[O-])cc1 (stereo unspecified) | -8 | .
Cc1cccc(-c2nccc(C3CCCN(C(=O)C(C)(C)C)C3)n2)c1 (stereo unspecified) | -2 | 5
O=[N+]([O-])c1cc(C=Nc2cc(-c3ccccc3)ccc2O)c(O)c([N+](=O)[O-])c1 | -1 | 51*
O=C(Nc1ccccc1F)c1cccc(OCc2ccccc2)c1 | -6 | -36
Cc1nc2c(C(=O)NCc3ccc(F)cc3)cnn2c(C)c1Cc1ccc(F)cc1 | -8 | 51*
N#C/C(=C\c1cccc(F)c1)c1nc(-c2ccc(Cl)cc2)cs1 | -6 | -12
CC(C)=C1SC(=O)N(CC(=O)Nc2ccc(S(N)(=O)=O)cc2)C1=O | -2 | -8
CC(O)CNc1ncnc2sc(-c3ccccc3)cc12 (stereo unspecified) | -2 | 3
CCCCC[C@@H](C)N1C[C@@H](COCc2ccccc2)Oc2cc(N3CC[C@@H](O)C3)ccc2S1(=O)=O | -2 | 99*
Cc1ccc2nc(-c3cc4cc(Cl)ccc4oc3=O)cn2c1 | 3 | 0
CCN1c2cc(C)ccc2-n2cccc2C12CCN(C(=O)NCc1cccc(OC)c1)CC2 | 2 | 34
Cc1cccc(C2=N[C@@H](Cc3ccccc3)CO2)c1 | -11 | 81*
SMILES | Pf apPOL block | mHTT-CaM PPI inh
Cc1ccnc(NC(c2ccsc2)c2ccc3cccnc3c2O)c1 (stereo unspecified) | -1 | 100*
O=C1S/C(=C\c2ccc(F)cc2)C(=O)N1CNc1ccc(Br)cc1 | -4 | 24
Cc1ccc(N2CCN(CC(=O)NCc3nc(-c4ccccc4)no3)C2=O)cc1 | -14 | -11
Cc1ccc(-n2cc3c(c2-c2ccccc2)c(=O)n(C)c(=O)n3C)cc1 | 5 | 22
COc1cc(/C=c2\sc3nc4ccccc4n3c2=O)cc([N+](=O)[O-])c1O | 1 | 57*
O=S1(=O)c2ccccc2C(O)c2ccccc21 | -3 | -5
O=C(c1ccc(C(F)(F)F)cc1)N1CCC(=O)N([C@H](COCc2ccc(Cl)cc2)Cc2ccccc2)CC1 | -7 | 100*
Cc1ccc(C)c(N2CCN(C(=O)C3CCN(c4cncnc4N(C)C)CC3)CC2)c1 | 2 | 60*
Cc1cccc(-n2c(C)nc3cc(C(=O)N4CCCCC4)ccc32)c1 | 28 | 1
COc1cccc(CN2CCc3c(cc(C(=O)Nc4ccccc4)n3C)C2)c1 | 0 | 59*
CCCCC(=O)N1CCc2c(c(C(=O)NCc3cccc(C)c3)nn2C)C1 | 2 | 59*
Cc1cccc(NC(=O)Cc2nc(-c3ccccn3)n[nH]2)c1C | -8 | 99*
Cc1ccc(N2CC(NC(=O)NCCCn3ccnc3)CC2=O)cc1 (stereo unspecified) | -3 | 98*
COCCN=C1Nc2ncccc2NC12CCN(C(=O)Nc1ccc3c(c1)CCC3)C2 (stereo unspecified) | -1 | 16
O=C(Cn1cnc([N+](=O)[O-])c1)Nc1cc(Oc2cccnc2)cc([N+](=O)[O-])c1 | 2 | 7
O=C(C1CCCC1)N1CCCC(c2ccnc(Nc3cccc(F)c3)n2)C1 (stereo unspecified) | -7 | 13
O=C(Nc1ccc(-c2ccc(NC(=O)Nc3cccnc3)cc2)cc1)Nc1cccnc1 | 3 | 10
CCCNC(=O)C1(O)c2cc(Br)ccc2NC(=O)N1c1cccc(OC)c1 (stereo unspecified) | -7 | 7
COc1ccccc1Nc1nc(-c2cc(C)ccc2C)cs1 | 2 | 24
CCN(C(=O)c1ccccc1)c1ccc(N(CC)C(=O)c2ccccc2)cc1 | -10 | -3
Clc1ccc2c(c1)C1CC(c3cccs3)=NN1C1(CCCC1)O2 (stereo unspecified) | -6 | 78*
Cc1cc(C)nc(NS(=O)(=O)c2c(C)[nH]c(=O)[nH]c2=O)n1 | -2 | -1
COc1ccc(/C=C2\SC(=N)N(c3nonc3N)C2=O)cc1 | -6 | -1

Assay outcomes deposited in PubChem BioAssay by University of Kansas High Throughput Screening Laboratory.
